Screening data: PubChem, several laboratories
CaV13 FRET inh: Primary screen for inhibitors of IQ motif and Ca2+-dependent inactivation inhibitor domain binding in CACNA1D, Förster resonance energy transfer in living cells, …; HEK cells, CFP/YFP FRET ICDI-IQ, plate reader, 10 min; percent FRET-ratio fall versus neutral wells; inhibition, % at 12.3 µM; hit rate 0.098% among 340,000;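 active = mean replicate inhibition of at least 30% and at least 1% of replicates passing that level; inconclusive = only one of the two criteria is met; inactive = neither criterion is met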;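 note: 0% = median of the neutral control wells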
PolyA inhibitor: polyadenylation inhibitors in yeast reporter cells, primary screen, luminescence, S. cerevisiae; S. cerevisiae SKY197-pL101 polyadenylation reporter, beta-gal luminescence; efflux-impaired pdr1/pdr3 knockout yeast; score 100 = 6 SD above DMSO; activity score, % at 12 µM; hit rate 0.02% among 300,000; AID 1875, 2009;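 active = lowest replicate activity score at least 50, where 100 means six control SD above control mean; inconclusive = lowest score under 50 but half or more replicates reach 50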;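 note: yeast exposed to compound for 9 h at 30 °C; higher score means more reporter readthrough which indicates perturbed polyadenylation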
IDE cell activ: human IDE activators in live cells, primary screen, fluorescence polarization, HEK cells, FAbeta-B substrate | hit rate 0.073% among 340,000 | Insulin-degrading enzyme (Homo sapiens), P14735 | activation, % at 5.96 µM | FAbeta-B cleavage; 0% vehicle, 100% cell-free pure enzyme wells;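 active = activation above the mean of all tested compounds plus 3 SD, set per screening campaign, cut at about 17% in these data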
Target sequence (P14735 whole entry, looked up): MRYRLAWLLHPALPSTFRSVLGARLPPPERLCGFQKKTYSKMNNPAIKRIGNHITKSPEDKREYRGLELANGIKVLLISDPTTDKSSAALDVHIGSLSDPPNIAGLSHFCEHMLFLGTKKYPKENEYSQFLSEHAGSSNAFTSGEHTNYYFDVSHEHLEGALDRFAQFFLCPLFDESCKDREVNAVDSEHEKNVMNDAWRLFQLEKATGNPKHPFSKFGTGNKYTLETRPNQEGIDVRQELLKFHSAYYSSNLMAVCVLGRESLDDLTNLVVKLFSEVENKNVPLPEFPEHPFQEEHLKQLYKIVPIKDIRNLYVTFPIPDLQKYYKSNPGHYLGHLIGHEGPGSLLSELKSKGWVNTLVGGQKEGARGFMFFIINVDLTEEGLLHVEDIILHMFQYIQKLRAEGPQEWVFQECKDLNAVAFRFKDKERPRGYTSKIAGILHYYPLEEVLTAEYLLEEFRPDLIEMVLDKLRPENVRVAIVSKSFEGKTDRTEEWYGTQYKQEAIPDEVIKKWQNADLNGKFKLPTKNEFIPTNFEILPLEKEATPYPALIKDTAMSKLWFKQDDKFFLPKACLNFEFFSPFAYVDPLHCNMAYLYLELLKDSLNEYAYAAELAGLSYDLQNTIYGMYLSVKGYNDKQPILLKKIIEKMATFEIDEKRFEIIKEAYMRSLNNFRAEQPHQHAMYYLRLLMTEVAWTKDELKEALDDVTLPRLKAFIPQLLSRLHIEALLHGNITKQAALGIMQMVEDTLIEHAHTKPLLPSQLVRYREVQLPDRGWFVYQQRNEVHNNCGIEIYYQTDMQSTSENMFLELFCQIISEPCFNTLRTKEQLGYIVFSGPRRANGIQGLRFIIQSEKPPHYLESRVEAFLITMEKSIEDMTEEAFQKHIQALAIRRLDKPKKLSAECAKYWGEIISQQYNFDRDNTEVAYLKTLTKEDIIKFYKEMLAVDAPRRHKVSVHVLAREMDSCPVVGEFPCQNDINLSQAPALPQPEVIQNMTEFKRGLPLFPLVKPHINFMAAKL
ALR inh: inhibitors of human ALR sulfhydryl oxidase, primary screen, biochemical, H2O2 detection, HRP-luminol luminescence, single point; FAD-linked sulfhydryl oxidase ALR (Homo sapiens), P55789; purified ALR, DTT oxidation; inhibition, % (concentration not given with the values); hit rate 3.8% among 290,000; AID 485317, 2010;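 active = mean replicate inhibition above about 79%, with every replicate also reaching it, limit read from the data; inconclusive = only one of the two criteria met; inactive = mean below limit and not every replicate reaching it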
IDE inh: human IDE inhibitors in live cells, primary screen, fluorescence polarization, HEK cells, FAbetaB substrate | Insulin-degrading enzyme (Homo sapiens), P14735 | FAbetaB cleavage | inhibition, % at 5.59 µM | hit rate 0.41% among 320,000;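 active = percent inhibition above the average of all tested compounds plus 3 SD, set per screening campaign, cut at about 16% in these data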;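 note: IDE supplied by intact live HEK cells; FP after avidin binding of uncleaved biotin substrate so inhibition keeps polarization high; 0% = DMSO wells and 100% = 60 µM reference IDE inhibitor Ii1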
M18AAP inhibitor: PfM18AAP inhibitors, malaria aminopeptidase, primary screen, biochemical, QFRET, recombinant enzyme | M18 aspartyl aminopeptidase (Plasmodium falciparum 3D7) | H-Glu-NHMec fluorogenic cleavage | inhibition, % at 7.35 µM | hit rate 1.2% among 290,000;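 active = inhibition above the campaign mean inhibition over all tested compounds plus 3 SD, cut at about 28% in these data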;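 note: 0% = plate median of test compound wells and 100% = 2 mM ZnCl2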
IDE inh confirm: human IDE inhibitors in live cells, confirmation, fluorescence polarization, HEK cells, FAbetaB substrate | shares compounds with IDE inh | FAbetaB cleavage | inhibition, % at 5.59 µM | hit rate 51% among 1,200 | AID 435028, 2010;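 active = mean inhibition across triplicate wells above the cutoff set by the earlier primary insulin-degrading enzyme screen, cut at about 16% in these data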;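 note: 0% = DMSO wells and 100% = 60 µM reference IDE inhibitor Ii1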
HEK cytotox: cytotoxicity in HEK cells, cytotoxicity control for IDE inhibitor project, cell-based, luminescence | shares compounds with IDE inh | HEK293 cytotoxicity, ATP luminescence | inhibition, % at 5.59 µM | hit rate 28% among 1,200 | AID 449730, 2010; in the data active = inhibition above about 22%;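 note: 0% = vehicle wells and 100% = reference cytotoxic drug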
An asterisk follows results filed as active; ? = inconclusive; · = no result shown. Most compounds without a hit are left out; they make up all but 4.1% or so of the library.

SMILES	CaV13 FRET inh	PolyA inhibitor	IDE cell activ	ALR inh	IDE inh	M18AAP inhibitor	IDE inh confirm	HEK cytotox
CC(C)(C)NC(=O)NC(=O)COC(=O)C1CCN(S(=O)(=O)c2cccs2)CC1	-3	·	4	·	2	·	·	·
CCCCC(=O)Nc1nc2c(OC)ccc(OC)c2s1	-5	7	-8	-2	9	4	·	·
CC(=O)NC(c1cccs1)c1cc([N+](=O)[O-])c2cccnc2c1O (stereo not drawn)	-13	-17	7	-66	27*	14	6	27*
NCCC(=O)N1c2ccccc2Sc2ccccc21	-4	-5	-2	-3	1	2	·	·
CN(C)c1ccc(/C=C/c2nc3ccccc3c(=O)n2-c2ccc(C(=O)O)cc2)cc1	-7	2	-115	99*	131*	18	134*	9
CCOc1ccccc1-c1n[nH]c(=S)o1	-4	4	0	37	0	1	·	·
COc1ccc(N2CCN(CC(=O)NC(=O)NCc3ccco3)CC2)cc1	-2	-5	4	64	0	2	·	·
C/C=C/c1cc(OC)c2c(c1)[C@H](C)[C@@H](c1ccc(O)c(OC)c1)O2	·	-12	4	63	-4	·	·	·
CSc1cccc(NC(=O)CCS(=O)(=O)c2cccc3nonc23)c1	-2	-10	-3	·	-3	4	·	·
CCOC1=C/C(=C/c2c(N)n3nc(CC(=O)N4CCCCC4)sc3nc2=O)C=CC1=O	-4	-11	-127	99*	21*	4	26*	6
O=C(NCCCN1CCOCC1)c1ccccc1N1C(=O)[C@@H]2Cc3c([nH]c4ccccc34)C(c3ccc(F)cc3)N2C1=O (stereo partly drawn)	·	1	-9	22	6	6	·	·
COc1cccc(N2CCN(C(=O)c3ccc4nc(N5CCC(C)CC5)sc4c3)CC2)c1	-3	-11	·	-9	-1	-3	·	·
CCOc1ccc(NC(=O)c2ccc3c(c2)OCCO3)cc1S(=O)(=O)N(CC)CC	-6	·	-1	-3	-6	·	·	·
CCCc1cc(=O)[nH]c(SCc2ccccc2)n1	-5	-13	7	·	-4	3	·	·
COc1ccc2[nH]c3c(N4CCC(O)(c5cccc(C(F)(F)F)c5)CC4)ncnc3c2c1	-2	9	-5	-21	23*	0	6	65*
CN1/C(=C\C=C2/C(=O)Oc3ccccc3C2=O)C(C)(C)c2ccccc21	-27	?	·	·	184*	9	61*	23*
COc1cc(/C=C2\SC(=S)N(NC(=O)c3cccnc3)C2=O)ccc1O	-23	86*	-130	99*	114*	6	159*	9
CN(C)S(=O)(=O)c1cccc(-c2nn(-c3ccccc3)cc2/C=C2\SC(=S)NC2=O)c1	-3	·	-1	43	26*	-2	-3	23*
O=C(/C=C/c1ccccc1Cl)Nc1ccc(-c2nnc3n2CCCCC3)cc1	-5	10	-2	-6	31*	-6	1	9
CN(C)c1ccc(/C=C2\C(=N)N3N=C(CC(=O)N4CCCCC4)SC3=NC2=O)cc1	-11	-4	-58	18	21*	3	49*	9
N#C/C(=C\c1ccc(N2CCOCC2)o1)C(=O)NCC1CCCO1 (stereo not drawn)	-4	-25	-26	86*	17*	13	22*	12
